Compound activity from PubChem.
The list is not random: actives were taken first. Their share in the collection is about 0.47%.
UDG counterscr = UDG inhibition counter-screen; FRET deamination/UDG coupled assay, UDG read, 4 h; Potency, µM (top dose mostly 115 µM), for inactives: top-dose activity change, negative = inhibition, usual class: inhibitors; hit rate 0.14% among 91,000; AID 1347430; also: nearly all actives have a fitted effect of over 65% in size
AID inh = activation induced cytidine deaminase inhibition. Q9GZX7. AID deamination FRET fluorescence, UDG-coupled, 4 h. Potency, µM (doses to about 115 µM), most hits filed as inhibitors. hit rate 0.32% among 91,000. AID 1347428; also: nearly all actives have a fitted effect of over 25% in size
Target sequence (Q9GZX7 whole entry, looked up): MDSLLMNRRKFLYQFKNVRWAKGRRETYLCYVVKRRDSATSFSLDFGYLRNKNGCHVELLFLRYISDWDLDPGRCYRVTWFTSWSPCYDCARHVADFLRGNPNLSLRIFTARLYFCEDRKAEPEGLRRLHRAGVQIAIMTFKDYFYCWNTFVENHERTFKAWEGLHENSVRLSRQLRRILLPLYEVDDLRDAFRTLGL
* hit, by the source's call; ! = not confirmed by another sample; [ ] = dose if it differs, or a comment. Calls follow the shape of the dose curve; as a rule, active = well fitted curve in the direction sought with a large enough effect; inconclusive = small, poorly fitted or top-dose-only effect, or another doubt; inactive = no such curve, though single readings can be large; an effect the other way counts as inactive or inconclusive. % is scaled to controls: 0 for no effect and ±100 for the full control effect; potency is read from the fitted curve at half-maximal effect.

Results for CC(C)NC[C@H](O)c1ccc(O)c(O)c1 ?
UDG counterscr: -9%; AID inh: 79µM*!

How did CCOC(=O)C1=C(C)NC(=O)NC1c1cn(-c2ccccc2)nc1-c1ccc(OC(C)C)cc1 (stereo unspecified) do in these assays?
UDG counterscr: -4%; AID inh: 28µM*

Results for Fc1cccc(CSc2c[nH]c3ccccc23)c1 ?
UDG counterscr: -13%; AID inh: inactive

What do the screens show for `Cc1ccccc1/C=C(/C#N)c1nc2ccccc2s1`?
UDG counterscr: -19%; AID inh: inactive

What do the screens show for `CCc1ccccc1NC(=O)C1CC1`?
UDG counterscr: -9%; AID inh: inactive

What do the screens show for `Brc1ccc(-c2noc(Cc3cccs3)n2)o1`?
UDG counterscr: -13%; AID inh: inactive

Results for CCCC1N=C2c3ccccc3N=C(SCC(=O)Nc3cc(OC)cc(OC)c3)N2C1=O (stereo unspecified) ?
UDG counterscr: 0%; AID inh: inactive

Results for C=Cc1ccc(Cn2c(=O)n(-c3ccccc3C)c(=O)c3c4c(sc32)CN(C(C)=O)CC4)cc1 ?
UDG counterscr: -18%; AID inh: inconclusive

Results for CCOc1ccc2nc(C)cc(Nc3ccccc3OCC)c2c1 ?
UDG counterscr: inconclusive; AID inh: 79µM*

What do the screens show for `COc1cc(NC(=O)c2cc3ccccc3o2)ccc1NC(=O)c1ccccc1Cl`?
UDG counterscr: 0%; AID inh: inactive

Results for Cc1cccc(OCCCSc2nc(-c3ccc(C(C)(C)C)cc3)nc3cc(=O)[nH]n23)c1C ?
UDG counterscr: -21%; AID inh: inconclusive

How did COc1cc(NC(=O)c2cn(C3CCCC3)c(=O)c3c2c2ccccc2n3C)cc(OC)c1OC do in these assays?
UDG counterscr: 1%; AID inh: inactive

How did O=C1c2c(O)ccc(O)c2C(=O)c2c(NCCNCCO)ccc(NCCNCCO)c21 do in these assays?
UDG counterscr: 40µM*; AID inh: 10µM*

What do the screens show for `Cc1ccc(NC(=O)/C(C#N)=C\c2ccc(Cl)cc2Cl)cc1C`?
UDG counterscr: -9%; AID inh: inactive

What do the screens show for `COc1cc(C(=O)Nc2ccc(OCc3cc(=O)n4cccc(C)c4n3)cc2)cc(OC)c1OC`?
UDG counterscr: -2%; AID inh: 22µM*

How did N#Cc1ccc(C(=O)C(C#N)C(=O)Nc2cccc3ccccc23)cc1 (stereo unspecified) do in these assays?
UDG counterscr: -10%; AID inh: inactive

Results for CCOc1ccccc1N1CC(c2nc3ccccc3n2CCCCOc2cc(C)ccc2C)CC1=O (stereo unspecified) ?
UDG counterscr: -10%; AID inh: inactive

What do the screens show for `Cc1oc(-c2ccc(Cl)cc2)nc1CN1CCCC(C(=O)NCc2ccccc2)C1` (stereo unspecified)?
UDG counterscr: 89µM*; AID inh: inactive

Results for COc1ccc(Nc2ncc3c(n2)CCN(Cc2cc(Br)cs2)C3)c(OC)c1 ?
UDG counterscr: 89µM*; AID inh: inconclusive

How did OCC1O[C@H]([S-])[C@H](O)[C@@H](O)[C@@H]1O.[Au+] (stereo partly specified) do in these assays?
UDG counterscr: 3%; AID inh: 25µM*

Results for CC(C)(C)OC(=O)N1CCC(c2c(C(=O)NCCc3ccccc3)cnn2-c2ccc(F)cc2F)CC1 ?
UDG counterscr: 51%; AID inh: inconclusive

What do the screens show for `CCOC(=O)c1c(-c2ccc(OC)cc2)oc2ccc(OCc3ccc(F)cc3F)cc12`?
UDG counterscr: -5%[57.5 µM]; AID inh: inactive

Results for Cc1c(Cl)cccc1-n1ncc(C(=O)N2CCN(c3ncccn3)CC2)c1C1CCN(C(=O)OC(C)(C)C)CC1 ?
UDG counterscr: -9%; AID inh: inactive

Results for CCOC(=O)c1cccc(NC(=O)c2oc3c(c2C)-c2nn(CC)cc2CC3)c1 ?
UDG counterscr: inconclusive; AID inh: 40µM*

Results for COc1cc2c(cc1OC)C(c1ccccc1)N(CC(=O)Nc1ccc(C(N)=O)cc1)CC2 (stereo unspecified) ?
UDG counterscr: 4%; AID inh: inactive

How did Cc1ccc(NC(=O)/C(C#N)=C/c2ccc(-c3ccc(Cl)c(C(=O)O)c3)o2)cc1C do in these assays?
UDG counterscr: inconclusive; AID inh: 79µM*

What do the screens show for `O=C(O)c1cccc(NC(=O)c2cccc(S(=O)(=O)Nc3cccc(C(=O)O)c3)c2)c1`?
UDG counterscr: -7%; AID inh: inactive

What do the screens show for `CC1CCN(S(=O)(=O)c2cc3c4c(c2)CC(=O)N4CCC3)CC1`?
UDG counterscr: -25%; AID inh: inactive

Results for CCOC(=O)c1ccc(NC(=O)COC(=O)c2cn(CC)c3nc(C)ccc3c2=O)cc1 ?
UDG counterscr: 0%; AID inh: inactive

How did Cc1ccc(O)c(N/C=C/C(=O)C(C)(C)C)c1 do in these assays?
UDG counterscr: 4%; AID inh: inactive

What do the screens show for `O=C(NCc1cc2ccccc2[nH]1)c1cn[nH]n1`?
UDG counterscr: 3%; AID inh: inactive

Results for NC(N)=NCc1ccc(F)cc1 ?
UDG counterscr: -3%; AID inh: inactive

What do the screens show for `Cc1cc(-n2c(C)nc3ccccc3c2=O)ccc1NC(=O)c1cccc([N+](=O)[O-])c1C`?
UDG counterscr: 89µM*; AID inh: inactive

How did N#Cc1c(-c2ccccc2)cc(-c2cccs2)nc1SCCS(=O)Cc1ccccc1 (stereo unspecified) do in these assays?
UDG counterscr: -3%; AID inh: inactive

How did COc1ccc(CC(=O)Nc2ccc3nc(Nc4cccc(Cl)c4)cc(C)c3c2)cc1 do in these assays?
UDG counterscr: -10%; AID inh: inactive

How did O=C(C1CC1)N(Cc1ccc2c(c1)CN(S(=O)(=O)c1cc(F)ccc1F)CCO2)c1ccccc1 do in these assays?
UDG counterscr: 89µM*; AID inh: inactive

How did CC(C)CCn1c(C2CC(=O)N(Cc3ccc(F)cc3)C2)nc2ccccc21 (stereo unspecified) do in these assays?
UDG counterscr: -1%; AID inh: inactive

How did COc1ccc(-n2c(SCc3nc(-c4ccc(C)cc4)no3)nnc2-c2ccccc2)cc1 do in these assays?
UDG counterscr: -5%; AID inh: inactive

Results for CCOC(=O)c1c(C)oc2nc(C)nc(NC(C)c3ccccc3)c12 (stereo unspecified) ?
UDG counterscr: -15%; AID inh: 79µM*

Results for COc1ccc(-c2noc(CSc3nnc(-c4ccncc4)n3-c3ccc(OC)cc3)n2)cc1 ?
UDG counterscr: 79µM*; AID inh: inconclusive

Results for CCOc1ccc(-c2nc(CS(=O)Cc3cc(C)ccc3C)cs2)cc1OC (stereo unspecified) ?
UDG counterscr: 4%; AID inh: inactive

Results for C=CCSc1nnc(NC(=O)c2cc(=O)c3ccc(Br)cc3o2)s1 ?
UDG counterscr: 5%; AID inh: inactive

Results for COc1ccc(CNC(=O)Nc2ccc3c(c2)N(C)C(=O)c2ccccc2S3)cc1OC ?
UDG counterscr: 4%[57.5 µM]; AID inh: 89µM*

How did Oc1ccc2[nH]cc(CCNC(c3ccccc3)(c3ccccc3)c3ccccc3)c2c1 do in these assays?
UDG counterscr: -15%; AID inh: inactive

How did CCOc1ccc(NC(=O)CN(c2ccc(Cl)cc2C)S(=O)(=O)c2ccccc2)cc1 do in these assays?
UDG counterscr: 89µM*; AID inh: inconclusive

How did Cc1ccc(C)c(N2CCN(C(=O)c3cc4ccc5cccnc5c4[nH]3)CC2)c1 do in these assays?
UDG counterscr: 0%; AID inh: inconclusive
